The full list was thinned out, with hits kept by preference.
Dicer inh – inhibitors of Dicer pre-microRNA processing, primary screen, biochemical, cat-ELCCA, chemiluminescence; cat-ELCCA pre-miR-21 Dicer processing; stronger effect = higher value; actives 6% (n = 47,000); z-score at 25 µM; Endoribonuclease Dicer (Homo sapiens), Q9UPY3; in the data active = z-score above about 3, passing the limit was not always enough;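 also: plate controls were vehicle for no effect and no enzyme for full effect; higher signal means more uncleaved substrate so more Dicer inhibition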
The depositor's hits bear a star.

SMILES	Dicer inh
c1ccc(-c2cc(N3CCOCC3)c3ccccc3n2)cc1	1.1
O=C1c2oc3ccc(F)cc3c(=O)c2C(c2ccccc2F)N1Cc1ccc2c(c1)OCO2 (stereo unspecified)	-0.09
Cc1sc2c(c1C)C(=O)/C(=C\Nc1cccnc1)S(=O)(=O)N2C	-0.68
COc1c(Cl)cccc1-c1cn2ccc(C)cc2n1	5.9*
Cc1ccc(S(=O)(=O)NC(=O)NCCNc2ncc(C(F)(F)F)cc2Cl)cc1	-1.6
O=C1CC(c2cccc3ccccc23)Sc2nc(-c3ccccc3)nn21 (stereo unspecified)	4.4*
Nc1nc(-c2ccccc2O)cs1	4.5*
Oc1ccc(C2Oc3ccccc3C3CC(c4ccccc4O)=NN32)cc1 (stereo unspecified)	18*
COC(=O)C1=C(C)Nc2nc3ccccc3n2C1c1ccc(C(C)C)cc1 (stereo unspecified)	0.32
COc1ccc(NC(=O)c2ccc([N+](=O)[O-])o2)cc1	1.9
Cc1ccc(S(N)(=O)=O)c(I)c1	-1.3
Cc1cc2n(n1)C(c1ccc(N3CCCC3)cc1)Nc1c(C)cccc1-2 (stereo unspecified)	8.8
COc1ccc(OC)c(CNc2nc3ccccc3n2CCN2CCOCC2)c1	5.1*
N#Cc1c(-c2ccccc2)[nH]c(SCc2ccccc2)nc1=S	0.36
CC1(C)CC(=O)C2=C(C1)Nc1ncnn1C2c1ccc(Cl)cc1 (stereo unspecified)	3.2*
CCCN(CCC)C(=O)C1Sc2nnc(C)n2NC1c1ccc(C)cc1 (stereo unspecified)	-0.18
Clc1ccc(-c2noc(CSc3nc4ccccc4[nH]3)n2)cc1	1
CC(=Nc1ccc(Cl)cc1)c1ccsc1	0.26
N#CC1=C(SCc2ccccc2)SC(c2ccc(C(=O)O)cc2)NC1=O (stereo unspecified)	-0.02
Cc1nn(C)cc1CNC(=O)c1cc2n(n1)C(C(F)(F)F)CC(c1ccc3c(c1)OCO3)N2 (stereo unspecified)	-0.66
O=C(O)CC(CC(=O)O)c1ccc(Cl)cc1Cl	-2.2
Cc1cccnc1Nc1nc(-c2ccccn2)cs1	-3.3
CCc1nc2c(cnn2-c2ccccc2)c(=O)[nH]1	0.56
O=C(NNC1=NCCN1Cc1ccccc1)c1ccccc1	-0.2
COc1ccc(S(=O)(=O)Nc2ccc3oc(=O)sc3c2)cc1OC	3.4*
SMILES	Dicer inh
CCc1c(O)c2c(=O)n(C)c(=O)n(C)c2n(C)c1=O	-1.3
Cc1cc(C)c2nc(Nc3nc(C)cc(C)n3)nc(C)c2c1	3.3*
O=c1c(Oc2ccccc2Br)c(C(F)(F)F)oc2cc(O)ccc12	1
Cc1ccc(S(=O)(=O)Nc2cc(Cl)c3oc(=O)sc3c2)c(C)c1	12*
C[C@H](Cc1ccc(O)c(O)c1)[C@@H](C)Cc1ccc(O)c(O)c1	0.3
Cc1ccc(C)n1-c1ccc(Br)cc1C(=O)O	8.8
CNC(=O)Sc1ccccc1Cl	-1.4
O=C(O)c1c[nH]c2cc(Cl)cc(Cl)c2c1=O	44
O=C(Nc1ccc2c(c1)OCCO2)C1CCN(S(=O)(=O)c2ccc(Br)cc2)CC1	24
C(/C=C/C=C/Nc1ccccc1)=Nc1ccccc1	0.52
Clc1cccc(Nc2nnns2)c1Cl	1.4
O=C(Nc1cc(C(F)(F)F)cc(C(F)(F)F)c1)C(=S)NCc1ccccc1	-0.6
CSc1sc(C(=O)O)c(-c2cccc(Cl)c2)c1C#N	-0.4
CCc1cccc(C)c1NC(=O)Nc1ccc(S(=O)(=O)Nc2cc(C)on2)cc1	-0.23
Cc1nn(-c2ccccc2)nc1C(=O)Nc1nnc(Sc2ccnc3cc(Cl)ccc23)s1	-0.35
COc1ccc(C(=O)Oc2ccc(Cl)c3cccnc23)cc1OC	4.5*
O=C(c1cc(-c2ccc3c(c2)OCO3)nc2ccccc12)N1CCN(Cc2ccc3c(c2)OCO3)CC1	1.4
Cc1ccc(Cl)c(OCC(O)Cn2cnc3ccccc32)c1 (stereo unspecified)	0.51
C=CCOc1cccc(C2c3c(oc4ccc(F)cc4c3=O)C(=O)N2c2cccc(C)n2)c1 (stereo unspecified)	-0.61
CN(C)c1scc(-c2ccc(Cl)cc2)c1C#N	-1.1
CCCOc1ccc(N2C(=O)CC(SCCN)C2=O)cc1 (stereo unspecified)	-0.11
Cn1c2c(c(=O)[nH]c1=O)C(c1ccc(-c3ccccc3)cc1)C1=C(N2)c2ccccc2C1=O (stereo unspecified)	4.6*
Cc1nnc(SCc2c(Cl)cccc2Cl)n1-c1ccc2c(c1)OCCO2	-0.94
NNC(=O)Cn1nc2n(c1=O)-c1ccccc1SC2	4.1*
Cc1cc(C)c(SCC(=O)N2CCN(c3ncc(C(F)(F)F)cc3Cl)CC2)c(C)c1	-1.7
SMILES	Dicer inh
Oc1ccc2ncccc2c1C(Nc1ccccn1)c1ccccc1F (stereo unspecified)	1.4
CCCOc1cccc(-c2nnc(N)s2)c1	2.3
C=CCOC(=O)c1sc(N2C(=O)c3oc4ccccc4c(=O)c3C2c2ccc(F)cc2)nc1C (stereo unspecified)	-0.12
Oc1ccccc1-c1nc(/C=C/c2ccccc2)no1	1.2
Cn1c(=O)c2c(nc(N3CCCCC3)n2Cc2ccccc2F)n(C)c1=O	1.7
CCn1c2c(c3cc(C)ccc31)CCCC2=O	1.3
Brc1ccc(-c2ccc(/C=C/c3nc4ccccc4o3)o2)cc1	8.2*
Oc1ccccc1/C=N/NC(=S)NC1CC2CC1C1C=CCC21 (stereo unspecified)	3.8*
O=C(COc1ccc(SC(F)(F)F)cc1)NNC(=O)NC(=O)c1ccccc1Cl	1.5
CCOC(=O)c1cc(C)nn1Cc1ccc(Cl)cc1	-0.67
S=C1NCN(Cc2cccs2)CN1	-0.57
COc1cccc(C2C3=C(CC(C)(C)CC3=O)NC3=C2C(=O)c2ccccc23)c1 (stereo unspecified)	0.77
COc1ccc(C(=O)CC(=O)c2ccc(C(C)(C)C)cc2)cc1	-0.14
O=C(N/N=C/c1ccc(Cl)c(Cl)c1)N/N=C/c1ccc(Cl)c(Cl)c1	-2.8
COC(=O)c1ccc(N2C(=O)CC(N3CCN(C)CC3)C2=O)cc1 (stereo unspecified)	0.87
O=C(Oc1ccc2c(c1)oc(=O)c1ccccc12)c1ccco1	-0.17
O=C(Nc1c(-c2ccccc2)nc2ccc(Cl)cn12)c1ccco1	1.3
CCOc1ccc(C2C(C(=O)OC)=C(C)N=C3SCCC(=O)N32)cc1OC (stereo unspecified)	-1.9
COc1ccccc1N1CCN(S(=O)(=O)c2ccc3[nH]c(=O)[nH]c3c2)CC1	3*
O=C1CC(SCc2ccc(Cl)cc2)C(=O)N1c1ccccc1 (stereo unspecified)	-5.8
CCCSc1sc(C(=O)OC)c2c1C(=O)CC(C)(C)C2	-0.81
Cn1c(CSCc2nc(-c3ccccc3)cs2)nnc1SCC(=O)Nc1ccccc1	-2.5
Oc1ccc2ccccc2c1CN1CCN(c2ccc(F)cc2)CC1	-3.4
O=C(C1=NNCC1c1c2ccccc2cc2ccccc12)c1ccc(Br)cc1 (stereo unspecified)	-0.74
COC(=O)[C@H]1OC(O)[C@H](O)[C@@H](O)[C@H]1O (stereo partly specified)	5.8*
Cc1[nH]c(=S)[nH]c(=O)c1Cc1ccc(F)cc1	-0.29
COc1ccc(O)c(C2=NN3C(C2)c2ccccc2OC3c2ccc(F)cc2)c1 (stereo unspecified)	2.4
CCN(CC)c1ncnc2c1sc1nc3c(cc12)COC(C)(C)C3	2.4
Cc1ccccc1-c1ncc(-c2ccc(Br)cc2)o1	-1

Screening data from PubChem.
